{
  "source": "PubChem BioAssay AID743366",
  "about": "(National Center for Advancing Translational Sciences (NCATS), 2014)",
  "data": [
    {"test": "qHTS profiling of inhibitors of Plasmodium falciparum (HB3) proliferation (acoustic dispense)", "conditions": "P. falciparum HB3 in erythrocytes, SYBR Green, 72 h; at 49.8 µM (top of the series) unless noted", "from_the_text": "Plasmodium falciparum is a virulent malarial parasite that kills 1-2 million people worldwide each year. Transmitted by mosquitoes, the sporozoite form of the parasite enters the blood stream to infect hepatocytes, where they become merozoites that infect red blood cells (erythrocytes). Within erythrocytes, merozoites begin a […] cycle of growth and division, after which the parasite is released to infect new red blood cells. Gametocytes, which form within erythrocytes as well, circulate in the bloodstream and are ingested by the mosquito, thereby completing the life cycle. To profile malarial isolates for differential chemical responses and to identify inhibitors of malarial growth, an assay that measures P. falciparum growth and replication within erythrocytes was employed. This assay uses a DNA binding fluorescent dye (SYBR Green) to detect parasite DNA following cell lysis. Because mature erythrocytes lack DNA, only Plasmodium-derived DNA is detected.\nThe SYBR Green viability assay was adapted from a method described previously (Plouffe et al., 2008). For screening 3 ul culture medium was dispensed into 1536 well black clear bottom plates (Aurora Biotechnologies) using a Multidrop Combi (Thermo Fisher Scientific Inc.), 23 nL of compounds in DMSO were added by an acoustic dispenser (EDC Biosystems), and 5 ul of erythrocytes infected with P. falciparum (0.3% parasitemia, 2.5% hematocrit final concentration) were added. The plates were incubated at 37 C in a humidified incubator in 5% CO2 for 72 h, and 2 ul lysis buffer (20 mM Tris HCl, 10 mM EDTA, 0.16% saponin, 1.6% triton X, 10X SYBR Green I supplied as 10,000X […] by Invitrogen) was added to each well. The plates were mixed for 25 sec with gentle shaking and incubated overnight at room temperature in the dark. The following morning, fluorescence intensity at 485(14) nm excitation and 535(25) nm emission wavelengths was measured on an EnVision (Perkin Elmer) plate reader. Plate reads were normalized relative to the control inhibitor (0.29 uM artemisinin) and vehicle (DMSO) wells present on each plate and then corrected by an algorithm using vehicle-only control plates at the beginning and end of the compound plate stack.", "values": [
      {"molecule": "CN(Cc1cnc2nc(N)nc(N)c2n1)c1ccc(C(=O)N[C@@H](CCC(=O)O)C(=O)O)cc1", "activity (normalised, proliferation)": "0.621%"},
      {"molecule": "CO[C@H]1C=CO[C@@]2(C)Oc3c(C)c(O)c4c(O)c(c(C=NN5CCN(C)CC5)c(O)c4c3C2=O)NC(=O)C(C)=CC=C[C@H](C)[C@H](O)[C@@H](C)[C@@H](O)[C@@H](C)[C@H](OC(C)=O)[C@H]1C", "activity (normalised, proliferation)": "-0.914% [at 16.5 µM]"},
      {"molecule": "CS(=O)(=O)CCNCc1ccc(-c2ccc3ncnc(Nc4ccc(OCc5cccc(F)c5)c(Cl)c4)c3c2)o1", "activity (normalised, proliferation)": "7.39%"},
      {"molecule": "C[C@H]1Cc2c([nH]c3cc(Cl)c(F)cc23)[C@@]2(N1)C(=O)Nc1ccc(Cl)cc12", "activity (normalised, proliferation)": "-0.548%"},
      {"molecule": "CC(Sc1nc2ccccc2[nH]1)C(=O)NN=Cc1cc(Br)ccc1O", "note": "(stereo not given)", "activity (normalised, proliferation)": "-0.944% [at 4.15 µM]"},
      {"molecule": "Cc1[nH]c2ccccc2c1CCNCc1ccc(C=CC(=O)NO)cc1", "activity (normalised, proliferation)": "-2.24%"},
      {"molecule": "C=C[C@@H]1CN2CC[C@@H]1C[C@H]2[C@H](O)c1ccnc2ccc(OC)cc12", "activity (normalised, proliferation)": "0.317%"},
      {"molecule": "CO[C@H]1C=CC=C(C)C(=O)NC2=CC(=O)C(NCCN(C)C)=C(C[C@@H](C)C[C@H](OC)[C@@H](O)[C@@H](C)C=C(C)[C@@H]1OC(N)=O)C2=O", "activity (normalised, proliferation)": "-0.262%"},
      {"molecule": "O=C(Nc1cn[nH]c1-c1nc2ccc(CN3CCOCC3)cc2[nH]1)NC1CC1", "activity (normalised, proliferation)": "1.76%"},
      {"molecule": "C#Cc1cccc(Nc2ncnc3cc(OC)c(OCCCCCCC(=O)NO)cc23)c1", "activity (normalised, proliferation)": "-0.996%"},
      {"molecule": "CC(C)C[C@H](NC(=O)[C@H](CCc1ccccc1)NC(=O)CN1CCOCC1)C(=O)N[C@@H](Cc1ccccc1)C(=O)N[C@@H](CC(C)C)C(=O)[C@@]1(C)CO1", "activity (normalised, proliferation)": "0.732%"},
      {"molecule": "Cc1cnc(Nc2ccc(CN3CCOCC3)cc2)nc1Nc1cccc(S(=O)(=O)NC(C)(C)C)c1", "activity (normalised, proliferation)": "0.609%"},
      {"molecule": "COc1ccc2nc3cc(Cl)ccc3c(Nc3cc(CN4CCCC4)c(O)c(CN4CCCC4)c3)c2n1", "activity (normalised, proliferation)": "-3.23%"},
      {"molecule": "COCCn1c2c([n+](Cc3cnccn3)c1C)C(=O)c1ccccc1C2=O", "activity (normalised, proliferation)": "-1.3%"},
      {"molecule": "COC1=C2C[C@@H](C)C[C@H](OC)[C@@H](O)[C@@H](C)C=C(C)[C@H](OC(N)=O)[C@@H](OC)C=CC=C(C)C(=O)NC(=CC1=O)C2=O", "activity (normalised, proliferation)": "-2.24%"},
      {"molecule": "COc1cc(NCc2ccc3nc(N)nc(N)c3c2C)cc(OC)c1OC", "activity (normalised, proliferation)": "-2.34%"},
      {"molecule": "COc1ncnc(NS(=O)(=O)c2ccc(N)cc2)c1OC", "activity (normalised, proliferation)": "102%"},
      {"molecule": "COc1ccc2cc3[n+](cc2c1OC)CCc1cc2c(cc1-3)OCO2", "activity (normalised, proliferation)": "-1.06%"},
      {"molecule": "CC(C=CC(=O)NO)=C[C@@H](C)C(=O)c1ccc(N(C)C)cc1", "activity (normalised, proliferation)": "-0.304%"},
      {"molecule": "CCC(=O)N1CCN(c2ccc(-n3c(=O)ccc4cnc5ccc(-c6cnc7ccccc7c6)cc5c43)cc2C(F)(F)F)CC1", "activity (normalised, proliferation)": "0.244%"},
      {"molecule": "Cc1nc2cnc3ccc(C#Cc4cccnc4)cc3c2n1-c1ccc(C(C)(C)C#N)cc1", "activity (normalised, proliferation)": "1.13%"},
      {"molecule": "CC(C)Oc1cc(Nc2nc(N[C@@H](C)c3ccc(F)cn3)ncc2Cl)[nH]n1", "activity (normalised, proliferation)": "2.89%"},
      {"molecule": "CN([C@@H](Cc1ccc(OS(=O)(=O)c2cccc3cnccc23)cc1)C(=O)N1CCN(c2ccccc2)CC1)S(=O)(=O)c1cccc2cnccc12", "activity (normalised, proliferation)": "0.0465%"},
      {"molecule": "CN[C@@H]1C[C@H]2O[C@@](C)([C@H]1OC)n1c3ccccc3c3c4c(c5c6ccccc6n2c5c31)C(=O)N[C@H]4O", "activity (normalised, proliferation)": "-0.206%"},
      {"molecule": "O=C1C(=O)c2ccccc2C(O)=C1C1CCC(c2ccc(Cl)cc2)CC1", "note": "(stereo not given)", "activity (normalised, proliferation)": "3.49%"},
      {"molecule": "CN[C@@H](C)C(=O)N[C@H]1CCCC[C@H]2CC[C@@H](C(=O)N[C@@H](c3ccccc3)c3cn(CCCCc4ccc(CCCCn5cc([C@@H](NC(=O)[C@@H]6CC[C@@H]7CCCC[C@H](NC(=O)[C@H](C)NC)C(=O)N76)c6ccccc6)nn5)cc4)nn3)N2C1=O", "activity (normalised, proliferation)": "0.411%"},
      {"molecule": "C1CCC(C(CC2CCCCN2)C2CCCCC2)CC1", "note": "(stereo not given)", "activity (normalised, proliferation)": "-0.0393%"},
      {"molecule": "CN(C)c1ccc2nc3ccc(=[N+](C)C)cc-3sc2c1", "activity (normalised, proliferation)": "19.1%"},
      {"molecule": "CCc1nc(N)nc(N)c1-c1ccc(Cl)cc1", "activity (normalised, proliferation)": "0.0675%"},
      {"molecule": "c1cncc(CN2CCC(n3ncc4c(N5CCOCC5)nc(-c5ccc6[nH]ccc6c5)nc43)CC2)c1", "activity (normalised, proliferation)": "-0.669%"},
      {"molecule": "COC(=O)[C@]12CCC(C)(C)C[C@@H]1[C@@H]1C(=O)C=C3[C@@]4(C)C=C(C#N)C(=O)C(C)(C)[C@@H]4CC[C@@]3(C)[C@]1(C)CC2", "activity (normalised, proliferation)": "41.4%"},
      {"molecule": "CC(C)N=C(N)N=C(N)Nc1ccc(Cl)cc1", "activity (normalised, proliferation)": "-0.113%"},
      {"molecule": "FC(F)c1nc2ccccc2n1-c1nc(N2CCOCC2)nc(N2CCOCC2)n1", "activity (normalised, proliferation)": "25.3%"},
      {"molecule": "Cc1cn[nH]c1", "activity (normalised, proliferation)": "39.3%"},
      {"molecule": "COc1ccc(-c2ccc3ncc4c(c3c2)n(-c2ccc(N3CCNCC3)c(C(F)(F)F)c2)c(=O)n4C)cn1", "activity (normalised, proliferation)": "5.42%"},
      {"molecule": "CC1(C)N=C(N)N=C(N)N1c1ccc(Cl)cc1", "activity (normalised, proliferation)": "-0.199%"},
      {"molecule": "CSc1cccc(Nc2ncc3cc(-c4c(Cl)cccc4Cl)c(=O)n(C)c3n2)c1", "activity (normalised, proliferation)": "3%"},
      {"molecule": "NC(=NCCCCCCN=C(N)N=C(N)Nc1ccc(Cl)cc1)N=C(N)Nc1ccc(Cl)cc1", "activity (normalised, proliferation)": "8.37%"},
      {"molecule": "COc1cc([C@@H]2c3cc4c(cc3[C@@H](O[C@@H]3O[C@@H]5CO[C@@H](c6cccs6)O[C@@H]5[C@H](O)[C@@H]3O)[C@H]3COC(=O)[C@H]23)OCO4)cc(OC)c1O", "activity (normalised, proliferation)": "-0.0351%"},
      {"molecule": "CCN(CC)CCNC(=O)c1c(C)[nH]c(C=C2C(=O)Nc3ccc(F)cc32)c1C", "activity (normalised, proliferation)": "0.208% [at 100 µM]"}
    ]}
  ]
}
